Measurements taken from the supplement of paper PMC10849652.
Of roughly 7,900 targets only a part is listed; those with a hit were picked by preference. About 0.6% of all pairs of compound and target were hits.

Compound: C1=CC=C(C=C1)[C@H](COC2=CC3=C(C=C2)NC(=O)N3)NC(=O)C4=CC=CN(C4=O)CC5=CC(=C(C=C5)F)F
Assay: log2 fold change, soluble protein after heating vs DMSO (PISA); higher = thermal stabilisation; K562 cells, 10 uM, 30 min; active = over 0.2 and 3.5 SD of the protein, either way, in both replicates (recomputed)
Summary of the method: (§1)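 Values are thermal stability changes relative to control samples and are taken from duplicates. They are stated as log2 fold changes. Before quantification by TMTpro 16plex LC-MS/MS with equalised channel sums, K562 cells at 2×10^6 cells/mL were treated with 10 μM compound for 30 min, heated in aliquots for 3 min across 48°C-58°C, pooled, extracted in PBS with 0.5% NP-40 at 4°C, and centrifuged at 21,000xg for 90 min to give the soluble supernatant.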

Sequence of UniProt Q86UL3 (Q86UL3 whole entry, looked up): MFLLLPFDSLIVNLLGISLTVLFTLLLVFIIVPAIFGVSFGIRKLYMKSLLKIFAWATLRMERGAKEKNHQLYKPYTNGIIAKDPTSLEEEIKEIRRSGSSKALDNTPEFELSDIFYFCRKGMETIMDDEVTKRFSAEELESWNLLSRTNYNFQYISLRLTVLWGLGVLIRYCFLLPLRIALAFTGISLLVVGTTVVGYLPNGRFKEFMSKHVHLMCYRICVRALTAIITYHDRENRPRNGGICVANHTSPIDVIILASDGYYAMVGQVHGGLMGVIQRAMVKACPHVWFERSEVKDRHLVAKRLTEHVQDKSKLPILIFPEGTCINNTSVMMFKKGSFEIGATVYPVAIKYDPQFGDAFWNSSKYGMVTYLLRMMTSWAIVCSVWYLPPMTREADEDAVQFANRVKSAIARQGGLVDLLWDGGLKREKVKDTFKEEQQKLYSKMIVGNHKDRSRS
Sequence of UniProt P31150 (P31150 whole entry, looked up): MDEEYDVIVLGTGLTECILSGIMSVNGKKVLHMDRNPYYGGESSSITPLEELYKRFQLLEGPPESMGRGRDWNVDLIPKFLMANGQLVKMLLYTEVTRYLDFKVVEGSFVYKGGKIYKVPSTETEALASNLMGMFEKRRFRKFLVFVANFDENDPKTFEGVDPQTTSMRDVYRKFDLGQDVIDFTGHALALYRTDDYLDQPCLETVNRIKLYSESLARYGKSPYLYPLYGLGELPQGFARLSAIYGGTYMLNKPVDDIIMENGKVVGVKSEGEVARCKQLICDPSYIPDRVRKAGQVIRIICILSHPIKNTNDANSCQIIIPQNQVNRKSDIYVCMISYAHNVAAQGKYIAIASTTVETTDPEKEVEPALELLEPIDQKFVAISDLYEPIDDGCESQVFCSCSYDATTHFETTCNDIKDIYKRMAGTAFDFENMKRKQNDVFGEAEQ
Sequence of UniProt P52789 (P52789 whole entry, looked up): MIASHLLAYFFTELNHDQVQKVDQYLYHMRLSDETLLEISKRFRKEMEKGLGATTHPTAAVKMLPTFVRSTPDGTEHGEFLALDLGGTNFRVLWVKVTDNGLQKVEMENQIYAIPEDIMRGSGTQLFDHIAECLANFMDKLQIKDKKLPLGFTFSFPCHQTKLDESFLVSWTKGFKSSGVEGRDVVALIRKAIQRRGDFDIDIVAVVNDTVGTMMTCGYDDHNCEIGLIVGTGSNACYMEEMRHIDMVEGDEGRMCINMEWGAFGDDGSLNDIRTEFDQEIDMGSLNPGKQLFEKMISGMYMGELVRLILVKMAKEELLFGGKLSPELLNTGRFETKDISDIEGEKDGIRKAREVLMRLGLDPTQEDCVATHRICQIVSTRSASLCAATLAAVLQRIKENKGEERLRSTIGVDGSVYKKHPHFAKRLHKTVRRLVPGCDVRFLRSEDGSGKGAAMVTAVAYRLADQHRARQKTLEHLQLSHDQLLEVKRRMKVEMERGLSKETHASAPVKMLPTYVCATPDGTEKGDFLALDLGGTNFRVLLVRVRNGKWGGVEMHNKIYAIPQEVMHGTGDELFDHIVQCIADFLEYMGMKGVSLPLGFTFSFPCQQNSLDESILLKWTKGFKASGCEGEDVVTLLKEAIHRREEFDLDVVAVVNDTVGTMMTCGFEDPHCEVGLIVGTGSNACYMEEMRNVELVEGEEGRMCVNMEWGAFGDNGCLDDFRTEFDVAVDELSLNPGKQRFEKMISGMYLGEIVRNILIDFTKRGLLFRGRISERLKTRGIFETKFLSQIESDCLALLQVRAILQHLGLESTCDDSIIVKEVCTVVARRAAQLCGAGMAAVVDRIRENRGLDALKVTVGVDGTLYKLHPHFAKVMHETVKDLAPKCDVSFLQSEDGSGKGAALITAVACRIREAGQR
Sequence of UniProt Q9Y3I1 (Q9Y3I1 whole entry, looked up): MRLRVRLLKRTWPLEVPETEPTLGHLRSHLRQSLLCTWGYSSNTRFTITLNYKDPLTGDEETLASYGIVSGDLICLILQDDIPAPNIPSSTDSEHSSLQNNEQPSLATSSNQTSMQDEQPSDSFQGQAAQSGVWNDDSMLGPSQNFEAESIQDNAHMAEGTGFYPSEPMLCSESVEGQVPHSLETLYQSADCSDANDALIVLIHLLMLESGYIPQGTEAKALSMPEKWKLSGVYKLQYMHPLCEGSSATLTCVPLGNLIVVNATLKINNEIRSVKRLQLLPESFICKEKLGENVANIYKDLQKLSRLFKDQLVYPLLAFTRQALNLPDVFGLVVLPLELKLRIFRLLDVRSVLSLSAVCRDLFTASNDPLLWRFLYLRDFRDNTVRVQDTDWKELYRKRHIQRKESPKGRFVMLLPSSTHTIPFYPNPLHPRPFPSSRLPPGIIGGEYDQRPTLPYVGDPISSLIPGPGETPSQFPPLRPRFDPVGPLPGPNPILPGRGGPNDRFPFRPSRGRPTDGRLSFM
Sequence of UniProt Q00403 (Q00403 whole entry, looked up): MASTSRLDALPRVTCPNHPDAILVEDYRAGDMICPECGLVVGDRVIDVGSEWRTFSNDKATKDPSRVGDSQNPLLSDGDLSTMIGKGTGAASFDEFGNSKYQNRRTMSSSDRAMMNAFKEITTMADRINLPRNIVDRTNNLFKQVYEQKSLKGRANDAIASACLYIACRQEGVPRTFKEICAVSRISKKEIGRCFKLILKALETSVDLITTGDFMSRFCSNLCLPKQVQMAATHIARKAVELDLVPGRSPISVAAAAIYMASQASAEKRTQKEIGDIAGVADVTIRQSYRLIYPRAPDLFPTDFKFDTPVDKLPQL
Sequence of UniProt Q10472 (Q10472 whole entry, looked up): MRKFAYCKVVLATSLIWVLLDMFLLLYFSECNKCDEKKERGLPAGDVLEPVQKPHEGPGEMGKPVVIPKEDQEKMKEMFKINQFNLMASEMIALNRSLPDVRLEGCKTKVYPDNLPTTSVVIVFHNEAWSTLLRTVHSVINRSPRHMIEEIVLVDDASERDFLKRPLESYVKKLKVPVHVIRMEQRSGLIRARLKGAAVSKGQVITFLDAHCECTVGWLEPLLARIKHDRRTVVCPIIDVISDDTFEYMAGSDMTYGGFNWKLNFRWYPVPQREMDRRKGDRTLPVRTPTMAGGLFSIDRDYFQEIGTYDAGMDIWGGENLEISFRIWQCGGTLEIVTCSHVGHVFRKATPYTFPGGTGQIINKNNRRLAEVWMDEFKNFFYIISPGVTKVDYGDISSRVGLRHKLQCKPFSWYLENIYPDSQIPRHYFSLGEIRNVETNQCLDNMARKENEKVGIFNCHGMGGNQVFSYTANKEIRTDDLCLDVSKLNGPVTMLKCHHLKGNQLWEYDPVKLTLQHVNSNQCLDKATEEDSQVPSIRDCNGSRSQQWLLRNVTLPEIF
Sequence of UniProt O00165 (O00165 whole entry, looked up): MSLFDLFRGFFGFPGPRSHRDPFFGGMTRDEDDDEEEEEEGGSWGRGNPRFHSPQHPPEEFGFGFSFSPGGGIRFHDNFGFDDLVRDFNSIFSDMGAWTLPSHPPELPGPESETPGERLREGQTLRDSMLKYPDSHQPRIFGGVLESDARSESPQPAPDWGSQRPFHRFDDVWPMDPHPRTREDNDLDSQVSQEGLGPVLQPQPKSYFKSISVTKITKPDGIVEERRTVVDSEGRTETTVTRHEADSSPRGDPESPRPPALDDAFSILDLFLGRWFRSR
Sequence of UniProt P14324 (P14324 whole entry, looked up): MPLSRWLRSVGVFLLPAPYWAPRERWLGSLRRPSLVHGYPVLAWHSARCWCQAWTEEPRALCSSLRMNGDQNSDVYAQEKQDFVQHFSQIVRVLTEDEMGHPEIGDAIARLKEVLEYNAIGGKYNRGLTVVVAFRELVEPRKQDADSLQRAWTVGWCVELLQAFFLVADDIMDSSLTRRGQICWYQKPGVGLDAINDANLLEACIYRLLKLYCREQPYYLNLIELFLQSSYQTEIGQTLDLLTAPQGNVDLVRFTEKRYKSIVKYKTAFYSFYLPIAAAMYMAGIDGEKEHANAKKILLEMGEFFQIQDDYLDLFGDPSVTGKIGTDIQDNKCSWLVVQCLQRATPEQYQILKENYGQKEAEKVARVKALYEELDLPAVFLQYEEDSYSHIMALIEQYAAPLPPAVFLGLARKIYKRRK
Sequence of UniProt P05114 (P05114 whole entry, looked up): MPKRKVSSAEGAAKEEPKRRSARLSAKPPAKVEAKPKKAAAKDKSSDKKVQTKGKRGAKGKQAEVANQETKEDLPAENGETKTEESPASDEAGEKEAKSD
Sequence of UniProt P22570 (P22570 whole entry, looked up): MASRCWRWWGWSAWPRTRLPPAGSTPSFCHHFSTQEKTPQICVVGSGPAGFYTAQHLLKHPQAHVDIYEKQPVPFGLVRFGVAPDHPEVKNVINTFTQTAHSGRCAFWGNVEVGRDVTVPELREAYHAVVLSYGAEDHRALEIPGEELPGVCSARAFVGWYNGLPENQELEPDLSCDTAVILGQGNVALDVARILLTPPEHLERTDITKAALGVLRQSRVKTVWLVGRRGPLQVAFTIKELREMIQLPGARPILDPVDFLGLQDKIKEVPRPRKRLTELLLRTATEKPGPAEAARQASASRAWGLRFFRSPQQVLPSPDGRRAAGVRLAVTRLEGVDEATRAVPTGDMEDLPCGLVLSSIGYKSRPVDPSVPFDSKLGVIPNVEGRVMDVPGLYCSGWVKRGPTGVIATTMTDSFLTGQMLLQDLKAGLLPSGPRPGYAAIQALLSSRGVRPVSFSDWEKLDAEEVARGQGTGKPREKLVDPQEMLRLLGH
Sequence of UniProt O43427 (O43427 whole entry, looked up): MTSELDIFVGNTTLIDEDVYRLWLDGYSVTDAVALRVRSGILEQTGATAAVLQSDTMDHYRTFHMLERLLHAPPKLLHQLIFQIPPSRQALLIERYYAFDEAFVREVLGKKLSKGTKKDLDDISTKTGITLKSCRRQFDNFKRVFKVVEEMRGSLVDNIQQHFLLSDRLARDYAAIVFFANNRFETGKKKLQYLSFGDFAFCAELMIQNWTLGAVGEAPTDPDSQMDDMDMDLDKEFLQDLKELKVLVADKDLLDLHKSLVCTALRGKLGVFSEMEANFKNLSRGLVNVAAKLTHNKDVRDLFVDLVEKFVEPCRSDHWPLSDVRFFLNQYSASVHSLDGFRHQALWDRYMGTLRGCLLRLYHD

Target | log2 fold change
HK2 (UniProt P52789) | -0.006 (inactive)
HSPA2 (UniProt P54652) | 0.003 (inactive)
FBXO6 (UniProt Q9NRD1) | 0.013 (inactive)
GTF2B (UniProt Q00403) | -0.036 (inactive)
GAGE12F (UniProt P0CL80) | -0.016 (inactive)
GDI1 (UniProt P31150) | -0.025 (inactive)
HNRNPK isoform 2 (UniProt P61978) | -0.027 (inactive)
FBXO7 (UniProt Q9Y3I1) | -0.002 (inactive)
HIST2H3A (UniProt Q71DI3) | 0.068 (inactive)
HEATR5B (UniProt Q9P2D3) | -0.029 (inactive)
HDAC10 (UniProt Q969S8) | -0.061 (inactive)
HBZ, A0A494C057 | -0.047 (inactive)
HDAC2 (UniProt Q92769) | 0.022 (inactive)
GNS (UniProt P15586) | 0.037 (inactive)
FOXK1 (UniProt P85037) | 0.104 (inactive)
HEATR3 (UniProt Q7Z4Q2) | -0.073 (inactive)
FUNDC1 (UniProt Q8IVP5) | 0.052 (inactive)

Target | log2 fold change
HNRNPF (UniProt P52597) | -0.032 (inactive)
GNL3 (UniProt Q9BVP2) | 0.101 (inactive)
HMGN1 (UniProt P05114) | 0.042 (inactive)
FIBP (UniProt O43427) | 0.091 (inactive)
GALNT1 (UniProt Q10472) | -0.034 (inactive)
HAX1 (UniProt O00165) | -0.112 (inactive)
FDPS (UniProt P14324) | -0.328 (inactive)
GEMIN5 (UniProt Q8TEQ6) | -0.004 (inactive)
GYS1 (UniProt P13807) | 0.007 (inactive)
GNPAT (UniProt O15228) | -0.034 (inactive)
FDXR isoform 7 (UniProt P22570) | -0.069 (inactive)
HECTD1 (UniProt Q9ULT8) | 0.009 (inactive)
GNAI3 (UniProt P08754) | -0.005 (inactive)
FANCD2 isoform 1 (UniProt Q9BXW9) | -0.018 (inactive)
GPAT4 (UniProt Q86UL3) | 0.023 (inactive)
FIS1 (UniProt Q9Y3D6) | 0.047 (inactive)
GABARAPL1 isoform 2 (UniProt Q9H0R8) | 0.02 (inactive)

Compound: CC1=C(SC2=C1C(=N[C@H](C3=NN=C(N32)C)CC(=O)N)C4=CC=C(C=C4)Cl)C
Assay: as above
Summary of the method: as §1

Target | log2 fold change
HK2 (UniProt P52789) | 0.045 (inactive)
FBXO6 (UniProt Q9NRD1) | 0.087 (inactive)
GTF2B (UniProt Q00403) | 0.007 (inactive)
GAGE12F (UniProt P0CL80) | 0.137 (inactive)
GDI1 (UniProt P31150) | 0.054 (inactive)
HNRNPK isoform 2 (UniProt P61978) | 0.012 (inactive)
FBXO7 (UniProt Q9Y3I1) | 0.033 (inactive)
HIST2H3A (UniProt Q71DI3) | -0.153 (inactive)
HEATR5B (UniProt Q9P2D3) | -0.015 (inactive)
HDAC10 (UniProt Q969S8) | -0.028 (inactive)
HDAC2 (UniProt Q92769) | 0.042 (inactive)
GNS (UniProt P15586) | 0.011 (inactive)
FOXK1 (UniProt P85037) | -0.042 (inactive)
HEATR3 (UniProt Q7Z4Q2) | -0.014 (inactive)
HNRNPF (UniProt P52597) | -0.049 (inactive)
GNL3 (UniProt Q9BVP2) | 0.112 (inactive)

Target | log2 fold change
HMGN1 (UniProt P05114) | -0.023 (inactive)
FIBP (UniProt O43427) | 0.152 (inactive)
GALNT1 (UniProt Q10472) | 0.069 (inactive)
HAX1 (UniProt O00165) | -0.008 (inactive)
FDPS (UniProt P14324) | 0.063 (inactive)
GEMIN5 (UniProt Q8TEQ6) | -0.019 (inactive)
GYS1 (UniProt P13807) | -0.13 (inactive)
GNPAT (UniProt O15228) | 0.043 (inactive)
FDXR isoform 7 (UniProt P22570) | 0.106 (inactive)
HECTD1 (UniProt Q9ULT8) | 0 (inactive)
GNAI3 (UniProt P08754) | 0.019 (inactive)
FANCD2 isoform 1 (UniProt Q9BXW9) | 0.068 (inactive)
GPAT4 (UniProt Q86UL3) | 0.046 (inactive)
FIS1 (UniProt Q9Y3D6) | 0.021 (inactive)
GABARAPL1 isoform 2 (UniProt Q9H0R8) | 0.094 (inactive)

Compound: CC1=C2C(=CC=C1)N=C(N(C2=O)C3=CC=CC=C3C)CN4C=NC5=C(N=CN=C54)N
Assay: as above
Summary of the method: as §1

Target | log2 fold change
HK2 (UniProt P52789) | 0.007 (inactive)
FBXO6 (UniProt Q9NRD1) | 0.041 (inactive)
GTF2B (UniProt Q00403) | 0.154 (inactive)
GAGE12F (UniProt P0CL80) | 0.109 (inactive)
GDI1 (UniProt P31150) | 0.043 (inactive)
HNRNPK isoform 2 (UniProt P61978) | 0.047 (inactive)
FBXO7 (UniProt Q9Y3I1) | 0.045 (inactive)
HIST2H3A (UniProt Q71DI3) | -0.266 (inactive)
HEATR5B (UniProt Q9P2D3) | 0.052 (inactive)
HDAC10 (UniProt Q969S8) | 0.07 (inactive)
HDAC2 (UniProt Q92769) | 0.08 (inactive)
GNS (UniProt P15586) | 0.013 (inactive)
FOXK1 (UniProt P85037) | 0.253 (inactive)
HEATR3 (UniProt Q7Z4Q2) | 0.026 (inactive)
HNRNPF (UniProt P52597) | -0.019 (inactive)
GNL3 (UniProt Q9BVP2) | 0.164 (inactive)

Target | log2 fold change
HMGN1 (UniProt P05114) | -0.119 (inactive)
FIBP (UniProt O43427) | 0.042 (inactive)
GALNT1 (UniProt Q10472) | -0.002 (inactive)
HAX1 (UniProt O00165) | 0.063 (inactive)
FDPS (UniProt P14324) | 0.143 (inactive)
GEMIN5 (UniProt Q8TEQ6) | 0.022 (inactive)
GYS1 (UniProt P13807) | -0.02 (inactive)
GNPAT (UniProt O15228) | 0.07 (inactive)
FDXR isoform 7 (UniProt P22570) | 0.038 (inactive)
HECTD1 (UniProt Q9ULT8) | 0.098 (inactive)
GNAI3 (UniProt P08754) | 0.011 (inactive)
FANCD2 isoform 1 (UniProt Q9BXW9) | 0.159 (inactive)
GPAT4 (UniProt Q86UL3) | 0.013 (inactive)
FIS1 (UniProt Q9Y3D6) | 0.035 (inactive)
GABARAPL1 isoform 2 (UniProt Q9H0R8) | 0.073 (inactive)
